D2 ag-1: HTS Assay for Allosteric Agonists of the Human D2 Dopamine Receptor: Primary Screen for Agonists; D(2) dopamine receptor (Homo sapiens), P14416; HEK293 T-REx D2 cells, calcium flux agonist mode; activation, % at 2 µM; 340,000 tested, 0.53% active; AID 485358, 2010;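 active = activation over 3 SD above normal in the single-dose calcium agonist read, cut at about 30% in these data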; note: 0% is about no effect
Target sequence (P14416 whole entry, looked up): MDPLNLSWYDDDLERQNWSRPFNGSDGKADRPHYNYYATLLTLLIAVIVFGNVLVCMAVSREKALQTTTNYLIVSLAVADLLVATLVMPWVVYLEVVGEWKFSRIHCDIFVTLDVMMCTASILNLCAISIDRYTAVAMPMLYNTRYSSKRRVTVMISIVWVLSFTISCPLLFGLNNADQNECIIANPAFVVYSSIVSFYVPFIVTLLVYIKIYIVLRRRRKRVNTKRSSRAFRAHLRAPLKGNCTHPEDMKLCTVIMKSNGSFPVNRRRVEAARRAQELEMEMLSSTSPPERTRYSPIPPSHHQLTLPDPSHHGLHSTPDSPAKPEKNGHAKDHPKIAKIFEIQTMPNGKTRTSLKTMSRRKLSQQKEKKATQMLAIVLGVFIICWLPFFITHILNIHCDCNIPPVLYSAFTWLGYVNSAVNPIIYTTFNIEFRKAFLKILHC
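Agonism is scored from calcium flux in a force-coupled, inducible HEK293 cell line expressing D2, read kinetically for 180 s after compound addition against dopamine controls.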
D2 ag-2: Beta-Arrestin HTS for Positive Allosteric Modulators of the Human D2 Dopamine Receptor: Agonists; D(2) dopamine receptor (Homo sapiens), P14416; DiscoveRx PathHunter D2 beta-arrestin, luminescence, 90 min; 100% = 57 uM dopamine signal; activation, % (concentration not given with the values); 360,000 tested, 0.084% active; AID 624465, 2012; in the data active = activation above about 40%; inconclusive = between about 15% and that limit
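DiscoveRx PathHunter D2 beta-arrestin cells (2,100/well) attached overnight, then compound-stimulated 90 min at 37 C in HBSS/10 mM HEPES/0.1% Tween-20 buffer; beta-galactosidase complementation read by luminescence after 1 h at ambient temperature. Dopamine 57 uM final (EC100) as control.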
D2 PAM-1: Beta-Arrestin HTS for Positive Allosteric Modulators of the Human D2 Dopamine Receptor: Potentiators; D(2) dopamine receptor (Homo sapiens), P14416; DiscoveRx D2 beta-arrestin cells, luminescence, 90 min; 100% = 57 uM dopamine signal; potentiation, % (concentration not given with the values); 360,000 tested, 0.23% active; AID 624464, 2012; in the data active = potentiation above about 50%; inconclusive = mostly about 30% to 49%
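D2 cells co-treated with compound plus 50 nM dopamine (EC20) for 90 min at 37 deg C to detect potentiation. Beta-arrestin recruitment was read as enzyme-fragment luminescence after 1 h at ambient temperature. Full response was set by 57 uM dopamine.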
D2 antagonist: HTS Assay for Allosteric Antagonists of the Human D2 Dopamine Receptor: Primary Screen for Antagonists; AID 485344, 2010; D(2) dopamine receptor (Homo sapiens), P14416; inhibition, % at 10 µM; HEK293 TREx D2 cells, calcium flux, dopamine EC80; 340,000 tested, 2% active; in the data active = inhibition above about 30%; inactive = below that, where a call was filed; note: 0% is about no effect
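Compounds are added to dye-loaded, induced HEK293 T-REx cells coupled to calcium release via D2; after a 3 min kinetic read an EC80 dopamine stimulus is given and fluorescence is recorded for 3 more min.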
D2 PAM-2: HTS Assay for Positive Allosteric Modulators of the Human D2 Dopamine Receptor: Primary Screen for Potentiators; D(2) dopamine receptor (Homo sapiens), P14416; HEK293 T-REx D2, calcium flux, EC20 dopamine potentiation; potentiation, % at 10 µM; 340,000 tested, 0.34% active; AID 485347, 2010;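 active = potentiation over 3 SD above the plate norm, cut at about 30% in these data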; note: 0% is about no effect
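Calcium flux readout, no-wash dye, 1 read/s. Inducible HEK293 Trex D2 line, overnight 30 C. Compound alone 180 s (agonist flags), then EC20 dopamine, another 180 s to score potentiation.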
D3 arrestin ag: qHTS of D3 Dopamine Receptor Agonist: D3 Dopamine Receptor B-arrestin Agonist Confirmatory Assay; shares compounds with D2 ag-1; DiscoveRx D3 beta-arrestin cells, luminescence, 90 min; Potency, µM (highest dose often 76.9 µM), for inactives: top-dose activation, hits mostly activators; 2,300 tested, 4% active;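 note: potency is the fitted concentration of half-maximal effect; 100% = dopamine control response; nearly all actives have a fitted effect of over 70% in size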
D2 ag-3: qHTS of D3 Dopamine Receptor Agonist: D2 Dopamine Receptor B-arrestin Agonist Counterscreen; shares compounds with D2 ag-1; DiscoveRx PathHunter D2 beta-arrestin, luminescence, 90 min; response scale: percent relative to full dopamine signal; Potency, µM (series often up to 76.9 µM), for the others: top-dose activation, actives largely listed as activators; 2,300 tested, 5.9% active; note: potency is the fitted concentration of half-maximal effect; % of control where 0% means no effect; nearly all actives have a fitted effect of over 70% in size
* hit, by the source's call; u = inconclusive; x = no result given. This is a sample that favours compounds with a hit; in the whole collection about 2.4% have one here. Unless noted, calls come from the whole dose curve; as a rule, active = well fitted activation curve with a large enough effect; inconclusive = small, poorly fitted or top-dose-only effect; inactive = flat fitted curve, though single readings scatter.

SMILES	D2 ag-1	D2 ag-2	D2 PAM-1	D2 antagonist	D2 PAM-2	D3 arrestin ag	D2 ag-3
Fc1cc(F)cc(Nc2nc(Cl)nc(NC3CCCC3)n2)c1	-1	x	x	-4	-5	-6%	0%
CNS(=O)(=O)c1cn(CC(=O)Nc2cccc(C(F)(F)F)c2)cc1S(=O)(=O)NC	0	x	x	x	2	x	x
CCCc1ccc(OCC(O)CN2CCN(c3ccccn3)CC2)cc1 (stereo not drawn)	78*	u	-11	74*	-20	1.3µM*	u
CCn1c(=NC(=O)c2ccc(S(=O)(=O)N3CCCCC3)cc2)sc2cccc(OC)c21	0	x	x	x	14	x	x
CN(CC(=O)NCCN1CCN(c2ccccc2)CC1)S(=O)(=O)c1ccc2c(c1)CCC(=O)N2	82*	1	-6	75*	-22	u	u
O=C(Nc1ccnn1C1CCN(CCCc2ccccc2)CC1)c1ccccc1Cl	80*	u	13	88*	-35	10%	u
CCOC(=O)C1CCN(CC(O)COc2ccc(C(C)(C)CC)cc2)CC1 (stereo not drawn)	66*	11	-6	80*	-27	11%	u
O=C(c1cccs1)N1CCN(c2ccc(F)cc2)CC1	1	-2	-8	-2	11	x	x
CCCn1c(SCC(=O)c2ccc3c(c2)NC(=O)CO3)nc2ccccc21	5	0	-1	2	-7	-2%	5%
Cc1ccc(N2C(=O)c3cccc4c(N5CCN(C)CC5)ccc(c34)C2=O)c2cccnc12	32*	-3	-8	6	-15	-7%	-1%
COc1ccc(N2CCN(Cc3cc4c(cc3O)CCC4)CC2)cc1	0	0	-14	30	0	x	x
CC(C)Cc1nnc(NS(=O)(=O)c2ccccc2)s1	x	-1	-11	x	x	x	x
COc1ccc(-n2c(SCC(=O)N3CCOCC3)nc(O)cc2=O)cc1	x	-1	10	x	1	x	x
COc1ccc(CN2CCN(c3ccccn3)CC2)c(OC)c1C	x	13	13	x	x	0%	u
Cc1ccc2[nH]cc(C(=O)CN3CCN(c4ccccn4)CC3)c2c1	19	2	-42	34*	-28	10%	4%
Cn1c(C(=O)NCCN2CCN(c3ccccc3F)CC2)cc2c(=O)n(C)c3ccccc3c21	54*	10	-10	95*	-35	-8%	11%
Clc1ccc(CN2CCN(c3ncccn3)CC2)c(Cl)c1	76*	79*	59*	90*	-24	u	28µM*
CC1CCCCN1CCCNC(=O)c1ccc2c(c1)sc1nc(-c3ccc(F)cc3)cn12 (stereo not drawn)	0	x	x	x	6	x	x
CCc1ccc(OCC(O)CN2CCN(c3ccccn3)CC2)cc1 (stereo not drawn)	80*	u	6	-4	-36	u	u
Cn1c(CCN2CCN(c3ccccn3)CC2)nc2cc(NC(=O)COc3ccc([N+](=O)[O-])cc3)ccc21	82*	2	3	31*	-14	15%	18%
CCOc1ncccc1C(=O)N1CCN(Cc2ccc3c(c2)OCO3)CC1	80*	60*	-12	75*	-22	u	2.8µM*

Compound activity deposited in PubChem by National Center for Advancing Translational Sciences (NCATS).
